PubChem BioAssay (NCI)
“And” between values parts separate entries of the source, which are not always exact repeats. Equal entries are not always repeated. Compounds without any hit were thinned out: in the full panel of roughly 83,000, 20% have a hit.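 Results are percent growth after 48 hours of single-concentration exposure. 100 means growth as in untreated cells, lower positive values show inhibition; negative values down to -100 show cell death.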

Tests used:
Experiment in all cases: NCI-60 one-dose screen, 48 h (100 = growth as untreated, 0 = no growth, -100 = all killed)
Details in all cases: 10 µM unless noted; active = growth percent below 10; inactive = the rest
SK-MEL-2 melanoma = test system: SK-MEL-2 melanoma
EKVX NSCLC = test system: EKVX NSCLC
SN12C renal = test system: SN12C renal
UO-31 renal = test system: UO-31 renal
TK-10 renal = test system: TK-10 renal
ACHN renal = test system: ACHN renal
CAKI-1 renal = test system: CAKI-1 renal
A498 renal = test system: A498 renal
CCRF-CEM leukemia = test system: CCRF-CEM leukemia
MOLT-4 leukemia = test system: MOLT-4 leukemia
SR leukemia = test system: SR leukemia
RPMI-8226 leukemia = test system: RPMI-8226 leukemia
OVCAR-8 ovarian = test system: OVCAR-8 ovarian
OVCAR-5 ovarian = test system: OVCAR-5 ovarian
OVCAR-4 ovarian = test system: OVCAR-4 ovarian
SK-OV-3 ovarian = test system: SK-OV-3 ovarian
OVCAR-3 ovarian = test system: OVCAR-3 ovarian
HS 578T breast = test system: HS 578T breast
NCI/ADR-RES ovarian = test system: NCI/ADR-RES ovarian
IGROV1 ovarian = test system: IGROV1 ovarian

Measured: growth

COc1ccc(CCN=Cc2ccc(Cl)cc2)cc1OC
inactive: SK-MEL-2 melanoma 98.4% | EKVX NSCLC 111% | SN12C renal 99.5% | UO-31 renal 83.7% | TK-10 renal 107% | ACHN renal 106% | CAKI-1 renal 101% | A498 renal 95.3% | CCRF-CEM leukemia 105% | MOLT-4 leukemia 99.9% | SR leukemia 98.5% | RPMI-8226 leukemia 108% | OVCAR-8 ovarian 104% | OVCAR-5 ovarian 119% | OVCAR-4 ovarian 110% | SK-OV-3 ovarian 112% | OVCAR-3 ovarian 115% | HS 578T breast 106% | NCI/ADR-RES ovarian 106%

N#Cc1c[nH]n2ccnc12
inactive: SK-MEL-2 melanoma 105% | EKVX NSCLC 90.3% | SN12C renal 99.8% | UO-31 renal 94.7% | TK-10 renal 103% | ACHN renal 112% | CAKI-1 renal 104% | A498 renal 117% | CCRF-CEM leukemia 109% | MOLT-4 leukemia 109% | SR leukemia 120% | RPMI-8226 leukemia 112% | OVCAR-8 ovarian 98.2% | OVCAR-5 ovarian 107% | OVCAR-4 ovarian 118% | SK-OV-3 ovarian 95.3% | IGROV1 ovarian 93.1% | OVCAR-3 ovarian 110% | NCI/ADR-RES ovarian 105%

CC1CCC(=O)N1c1ccc(N)cc1 (configuration not stated)
inactive: SK-MEL-2 melanoma 99.7% | EKVX NSCLC 104% | SN12C renal 106% | UO-31 renal 93.7% | TK-10 renal 94.8% | ACHN renal 104% | CAKI-1 renal 102% | A498 renal 98.4% | CCRF-CEM leukemia 107% | MOLT-4 leukemia 105% | SR leukemia 93.8% | RPMI-8226 leukemia 103% | OVCAR-8 ovarian 100% | OVCAR-5 ovarian 99.9% | OVCAR-4 ovarian 107% | SK-OV-3 ovarian 99.3% | IGROV1 ovarian 101% | OVCAR-3 ovarian 108% | NCI/ADR-RES ovarian 106%

O=c1[nH]c(=S)[nH]n1C(=S)n1[nH]c(=S)[nH]c1=O
inactive: SK-MEL-2 melanoma 106% | EKVX NSCLC 105% | SN12C renal 101% | UO-31 renal 80.5% | TK-10 renal 106% | ACHN renal 99.3% | CAKI-1 renal 94.8% | A498 renal 109% | CCRF-CEM leukemia 93.6% | MOLT-4 leukemia 112% | SR leukemia 99.7% | RPMI-8226 leukemia 99% | OVCAR-8 ovarian 101% | OVCAR-5 ovarian 105% | OVCAR-4 ovarian 112% | SK-OV-3 ovarian 109% | IGROV1 ovarian 101% | OVCAR-3 ovarian 110% | NCI/ADR-RES ovarian 95.2%

O=c1[nH]nnc2cc(Cl)ccc12
inactive: SK-MEL-2 melanoma 121% and 144% | EKVX NSCLC 105% and 97.3% | SN12C renal 105% and 100% | UO-31 renal 70.5% and 76.3% | TK-10 renal 99.3% and 105% | ACHN renal 97.6% and 101% | CAKI-1 renal 92.2% and 95.8% | A498 renal 106% | CCRF-CEM leukemia 114% and 103% | MOLT-4 leukemia 104% and 95.9% | SR leukemia 117% and 102% | RPMI-8226 leukemia 112% and 109% | OVCAR-8 ovarian 95.2% and 98.2% | OVCAR-5 ovarian 103% and 96.5% | OVCAR-4 ovarian 124% and 98.8% | SK-OV-3 ovarian 114% and 117% | OVCAR-3 ovarian 100% and 123% | HS 578T breast 126% and 123% | NCI/ADR-RES ovarian 106% and 97.5%

CCC(C)NC(=O)c1ccccc1C (configuration not stated)
inactive: SK-MEL-2 melanoma 104% | EKVX NSCLC 91.2% | SN12C renal 96.5% | UO-31 renal 94.2% | TK-10 renal 99.3% | ACHN renal 95.4% | CAKI-1 renal 95.3% | A498 renal 89.2% | CCRF-CEM leukemia 103% | MOLT-4 leukemia 114% | SR leukemia 111% | RPMI-8226 leukemia 105% | OVCAR-8 ovarian 102% | OVCAR-5 ovarian 79.6% | OVCAR-4 ovarian 109% | SK-OV-3 ovarian 97.5% | IGROV1 ovarian 94.1% | OVCAR-3 ovarian 110% | NCI/ADR-RES ovarian 92.7%

CS(=O)(=O)c1nsc(N)n1
inactive: SK-MEL-2 melanoma 96.3% | EKVX NSCLC 108% | SN12C renal 101% | UO-31 renal 91.4% | TK-10 renal 101% | ACHN renal 107% | CAKI-1 renal 103% | A498 renal 97.4% | MOLT-4 leukemia 103% | SR leukemia 98.8% | RPMI-8226 leukemia 106% | OVCAR-8 ovarian 104% | OVCAR-5 ovarian 97.3% | OVCAR-4 ovarian 103% | SK-OV-3 ovarian 95.4% | IGROV1 ovarian 101% | OVCAR-3 ovarian 107% | HS 578T breast 103% | NCI/ADR-RES ovarian 104%

Cc1cc(O)c(C(C)C)cc1N=O
inactive: SK-MEL-2 melanoma 103% and 111% | EKVX NSCLC 101% and 102% | SN12C renal 95.7% and 105% | UO-31 renal 106% and 92.5% | TK-10 renal 101% and 99.7% | ACHN renal 95% and 91.5% | CAKI-1 renal 104% and 107% | A498 renal 94.8% and 95.5% | CCRF-CEM leukemia 90.3% | MOLT-4 leukemia 98.1% | SR leukemia 110% | RPMI-8226 leukemia 97.2% | OVCAR-8 ovarian 102% and 92.1% | OVCAR-5 ovarian 101% and 108% | OVCAR-4 ovarian 109% and 111% | SK-OV-3 ovarian 96.4% and 105% | IGROV1 ovarian 124% and 112% | OVCAR-3 ovarian 109% and 88.8% | NCI/ADR-RES ovarian 98.7% and 106%

CC1OS(=O)OC1C (configuration not stated)
inactive: SK-MEL-2 melanoma 91.4% and 111% | EKVX NSCLC 100% | SN12C renal 95.8% and 95.4% | UO-31 renal 96.1% | TK-10 renal 99.8% and 107% | ACHN renal 91.9% and 103% | CAKI-1 renal 96.7% and 89.1% | A498 renal 101% and 105% | CCRF-CEM leukemia 96.2% | MOLT-4 leukemia 81% and 113% | SR leukemia 93.5% | RPMI-8226 leukemia 105% and 106% | OVCAR-8 ovarian 101% and 97.9% | OVCAR-5 ovarian 102% and 97.6% | OVCAR-4 ovarian 104% and 100% | SK-OV-3 ovarian 99.6% and 118% | IGROV1 ovarian 105% | OVCAR-3 ovarian 103% and 106% | NCI/ADR-RES ovarian 107% and 99.7%

CCOP(=O)(OCC)/C(C#N)=C/c1c(C)[nH]c2ccccc12
inactive: SK-MEL-2 melanoma 99.2% | EKVX NSCLC 97.4% | SN12C renal 92% | UO-31 renal 72.8% | TK-10 renal 93.2% | ACHN renal 102% | CAKI-1 renal 51% | A498 renal 116% | CCRF-CEM leukemia 89.6% | MOLT-4 leukemia 97.9% | SR leukemia 94.8% | RPMI-8226 leukemia 88.8% | OVCAR-8 ovarian 94.8% | OVCAR-5 ovarian 103% | OVCAR-4 ovarian 41% | SK-OV-3 ovarian 100% | IGROV1 ovarian 105% | OVCAR-3 ovarian 105% | NCI/ADR-RES ovarian 97.9%

O=C(O)/C=C/C=C/c1ccccc1
inactive: SK-MEL-2 melanoma 104% and 115% | EKVX NSCLC 100% | SN12C renal 96% and 106% | UO-31 renal 93.1% and 88.4% | TK-10 renal 97.3% and 106% | ACHN renal 103% and 109% | CAKI-1 renal 98.9% and 101% | A498 renal 73.4% | MOLT-4 leukemia 106% and 109% | SR leukemia 104% and 109% | RPMI-8226 leukemia 112% and 99.7% | OVCAR-8 ovarian 102% and 109% | OVCAR-5 ovarian 103% and 96.8% | OVCAR-4 ovarian 116% and 108% | SK-OV-3 ovarian 113% and 104% | IGROV1 ovarian 105% and 110% | OVCAR-3 ovarian 124% and 98.8% | HS 578T breast 109% and 108% | NCI/ADR-RES ovarian 111% and 102%

OC(CC(c1ccccc1)c1cccc2ccccc12)(c1ccccc1)c1ccccc1 (configuration not stated)
inactive: SK-MEL-2 melanoma 77.9% and 74.5% | EKVX NSCLC 79.8% and 54.9% | SN12C renal 91.3% and 84.9% | UO-31 renal 70.2% and 57.4% | TK-10 renal 75.9% and 82.7% | ACHN renal 83.9% and 93% | CAKI-1 renal 64.6% and 57% | A498 renal 73.4% and 89.7% | CCRF-CEM leukemia 38.5% and 83.4% | MOLT-4 leukemia 77.3% and 52.7% | SR leukemia 94.9% and 63.1% | RPMI-8226 leukemia 88.4% and 67.4% | OVCAR-8 ovarian 72.8% and 87.1% | OVCAR-5 ovarian 92.1% and 89.9% | OVCAR-4 ovarian 81.3% and 75.7% | SK-OV-3 ovarian 85.4% and 93.1% | OVCAR-3 ovarian 94.1% and 90.6% | HS 578T breast 84.4% and 86.6% | NCI/ADR-RES ovarian 76.2% and 70.3%

CS(=O)(=O)OCC1NC(=O)C(COS(C)(=O)=O)NC1=O (configuration not stated)
inactive: SK-MEL-2 melanoma 75.4% and 89.1% | EKVX NSCLC 98.9% and 89.2% | SN12C renal 108% and 111% | UO-31 renal 91.7% and 94.1% | TK-10 renal 130% and 138% | ACHN renal 93.7% and 85.9% | CAKI-1 renal 97% and 91.3% | A498 renal 104% and 154% | CCRF-CEM leukemia 82.4% and 74.2% | MOLT-4 leukemia 91.6% and 69% | SR leukemia 104% and 125% | RPMI-8226 leukemia 82.7% and 90% | OVCAR-8 ovarian 87.5% and 107% | OVCAR-5 ovarian 106% and 124% | OVCAR-4 ovarian 79.8% and 87% | IGROV1 ovarian 63.4% and 57.5% | OVCAR-3 ovarian 122% and 94.8% | HS 578T breast 193% and 106% | NCI/ADR-RES ovarian 103% and 97.8%
